Consider 103 molecules from PubChem BioAssay AID1814 (Broad Institute, 2009).

Molecules are shown by their SMILES. Hit rate of the full screen: of about 300,000 compounds, about 22,000 (7.3%) were called active. Another 2% or so got no clear call; they are omitted. The full list was thinned out, with actives kept by preference. Values without a mark were called inactive. Cut-off read from the data, not from the text of the source: active = activity score below about -60%; inconclusive = mostly about -28% to -61%; inactive = positive scores.

The nature of the experiment: Activators working through SNCA 5'UTR binding (MLPCN) (AID 1814). The conditions noted are these: alpha-synuclein 5'UTR reporter, activators screen; active compounds read low; tested at 7.5 µM.
As for `Nc1cccc(CCc2nc3ccccc3[nH]2)c1`, the activity score was -77.9% (active).

As to `O=C(Nc1ccc(Oc2ccccc2)cc1)c1ccco1`, the activity score was -119% (active).

As to `Cc1ccc(-c2noc(C3CCCN(C(=O)c4cccc(Cl)c4)C3)n2)o1` (stereo not drawn), the activity score was -109% (active).

As for `COCc1cc(C)nc(SCC(=O)Nc2cccc(C)c2)c1C#N`, the activity score is -67.6% (active).

As for `CC(c1ccccn1)N(C)C(=O)c1ccc2nc(Cc3cccc(Cl)c3)oc2c1` (stereo not drawn), the activity score was -80.8% (active).

Consider `COc1ccc2c(c1)CCc1cn3ncc(C#N)c3nc1-2`, for which the activity score is 68.1%.

For `CN(C)c1ccc(-c2nnc(-c3cccnc3)o2)cc1`, the activity score is -195% (active).

On to `CCS(=O)(=O)n1nc(-c2ccccc2)nc1SCc1ccccc1`, for which the activity score was -118% (active).

For `COc1ccc(/C=N/Nc2nc3ccccc3o2)cc1OC`, the activity score was -162% (active).

As for `O=c1cc(-c2ccccc2)[nH]c2cc(F)ccc12`, the activity score is 93.3%.

For the molecule `O=C(NCc1ccco1)c1sc2cccc(F)c2c1Cl`, the activity score is -99.4% (active).

As for `Cc1ccccc1-c1n[nH]c(=S)n1/N=C/c1ccc(-c2ccccc2Br)o1`, the activity score is 57.9%.

As to `Oc1ccc(CNc2ccccc2O)cc1`, the activity score is -62.2% (active).

For `Cc1ccc(-c2csc(-c3c[nH]c4ccccc34)n2)cc1`, the activity score is -164% (active).

As to `Cc1ccnc(NC(=O)c2ccoc2C)c1`, the activity score was -147% (active).

In the case of `CCn1c(SCC(=O)Nc2cccc(F)c2)nnc1-c1cc2cc(Br)ccc2o1`, the activity score was -71.9% (active).

As to `CNc1nc2c(C)cccn2c(=O)c1C=Nc1ccc(OC)cc1`, the activity score was -108% (active).

As for `c1ccc2c(C[n+]3csc4ccccc43)cccc2c1`, the activity score is -83.3% (active).

Consider `COc1cc(SC)ccc1C(=O)NCCOc1ccccc1Cl`, for which the activity score was -151% (active).

For `Cc1ccc(SCCSc2ncccn2)cc1`, the activity score was -110% (active).

As for `OCCCN1c2ccccc2Nc2nnc(-c3ccccc3)cc21`, the activity score is -189% (active).

For `COc1ccccc1Nc1ncc(C(C)=O)c(C)n1`, the activity score was -80.4% (active).

For the molecule `c1cnc(Nc2nc(-c3ccc4ccccc4c3)cs2)nc1`, the activity score was -125% (active).

Turning to `CCC(C)(C)c1ccc(Oc2ccc(NC(=O)COC(=O)C3=COCCO3)cc2)cc1`, the activity score was 90.6%.

Take `Cc1ccc(NC(=O)c2oc3ccccc3c2C)c([N+](=O)[O-])c1`: the activity score is -101% (active).

Consider `Cc1oc2c(c1C(=O)N1CCOCC1)C(=O)c1ccccc1C2=O`, for which the activity score is 101%.

As for `Cc1ccsc1/C=N/Nc1ccc(Cl)nn1`, the activity score was -101% (active).

As to `Cc1ccccc1Nc1nc(-c2cccnc2)cs1`, the activity score was -179% (active).

As to `O=[N+]([O-])c1ccc(O)c(/C=N/Nc2ccccc2[N+](=O)[O-])c1`, the activity score was -63.1% (active).

Consider `COc1ccc2c3c1O[C@H]1C[C@@H](O)C=C[C@@]31CCN(C)C2`, for which the activity score was 62%.

For the molecule `CCCCOc1ccc(-c2nnc(-c3ccco3)o2)cc1`, the activity score was 60.2%.

On to `Cc1ccc2c(c1)NCC(C(=O)NC1CCC(C)CC1)O2` (stereo not drawn), for which the activity score is -67.9% (active).

In the case of `COc1ccc(-c2onc3ccc(C(C)=O)cc23)cc1`, the activity score was -120% (active).

As for `Nc1nonc1-n1nnc(C(=O)N/N=C/c2cc(Br)ccc2O)c1CSC1=NCCS1`, the activity score is 94.1%.

For the molecule `O=C(Nc1ccc(OC(F)(F)F)cc1)c1ccc2c(c1)no[n+]2[O-]`, the activity score was -72.3% (active).

For `O=C(Nc1ccc2oc(-c3ccccc3F)nc2c1)c1ccco1`, the activity score was -128% (active).

With `Cc1ccc(CN2C(=O)N/C(=C/c3cc(C)n(-c4ccccn4)c3C)C2=O)cc1`, the activity score was -88.6% (active).

On to `NC(=O)c1c(NC(=O)c2ccccc2)sc2c1CCCC2`, for which the activity score was -148% (active).

As for `CC12CN3CCN(CC(C3)/C1=N\NC(=O)c1ccccc1N)C2`, the activity score was -83.3% (active).

In the case of `CCOc1ccc(/C(O)=C2\C(=O)C(=O)N(c3ccc(OC)cc3)C2c2ccccc2[N+](=O)[O-])cc1` (stereo not drawn), the activity score was -69.2% (active).

`S=C(NCCC1=CCCCC1)Nc1ccccc1`: the activity score was -122% (active).

Turning to `COc1ccc(Br)cc1C(=O)NC(=S)Nc1cc(-c2nc3ccccc3[nH]2)ccc1C`, the activity score was -86.2% (active).

In the case of `Cc1cc(SCC(=O)NCCN2C(=O)CSC2=O)nc2ccccc12`, the activity score was -74.6% (active).

In the case of `Cc1ccc(NC(=O)c2sc3nc(N)c(C#N)cc3c2N)cc1`, the activity score is -133% (active).

As for `CN(C)c1ccnc2sc(C(=O)c3ccccc3)c(N)c12`, the activity score is -138% (active).

Regarding `COc1ccc(-c2csc(Cc3nc(O)cs3)n2)cc1`, the activity score was -207% (active).

As to `CCn1nc(C)c(NC(=O)/C=C/c2ccc(OC)c(COc3ccc(Br)cc3)c2)c1C`, the activity score was 61.8%.

`COc1ccccc1CSc1nc2ccccc2[nH]1`: the activity score was -156% (active).

`O=C(CSc1ccccn1)Nc1nc2c(ccc3ccccc32)s1`: the activity score is -63.2% (active).

`C=C(C)CSc1nc(N)c2c3c(sc2n1)CCC3`: the activity score was -152% (active).

As for `Cc1cc(C(=O)N/N=C/c2ccccc2[N+](=O)[O-])c(C)o1`, the activity score is -112% (active).

For the molecule `Cn1c(=O)n(C)c2cc(C(=O)Nc3ccc4c(c3)OCO4)ccc21`, the activity score is -191% (active).

Consider `COC(=O)C1C(=O)c2c([nH]c(C(=O)OCCSC)c2C)CC1C` (stereo not drawn), for which the activity score is -117% (active).

On to `O=C(Nc1cccc(-c2nc3ccccc3[nH]2)c1)c1ccc(C(=O)Nc2cccc(-c3nc4ccccc4[nH]3)c2)cc1`, for which the activity score was -70.2% (active).

Take `O=C(c1nnc(-c2ccc(Cl)cc2)o1)C1CCCC1`: the activity score is -86.2% (active).

Consider `Cc1ccc(NC(=S)N2CCN(c3ncccn3)CC2)cc1C`, for which the activity score is -84.3% (active).

As to `Cc1cc(C(=O)N/N=C/c2ccc(N3CCOCC3)cc2)c(C)o1`, the activity score was -87.1% (active).

With `Cc1cccc(N=C2NN=C(c3c[nH]c4ccccc34)CS2)c1`, the activity score was -102% (active).

Turning to `CC(=O)Nc1ccc(Nc2c([N+](=O)[O-])cc(S(C)(=O)=O)cc2[N+](=O)[O-])cc1`, the activity score was -75.2% (active).

As for `O=C(NC1CC1)c1ccc(-c2ccccc2)cc1`, the activity score was -142% (active).

As to `O=C(Nc1ccccc1Cl)c1ccc2nsnc2c1`, the activity score was -133% (active).

Consider `O=C(OCc1ccccc1F)c1ccc2c(c1)OCCO2`, for which the activity score was -210% (active).

`Nc1ccccc1SCc1cc([N+](=O)[O-])cc2c1OCOC2`: the activity score is -66.8% (active).

For `Cc1cccc(-[n+]2c(-c3cccc(Br)c3)[nH]c3nc4ccccc4nc32)c1`, the activity score was 73.9%.

For the molecule `CC(=O)c1cc(C#N)c(SCC(=O)C(C)(C)C)nc1C`, the activity score was -148% (active).

Regarding `Cc1cccn2c(=O)c3cc(C(=O)NCCN4CCOCC4)c(=N)n(Cc4cccnc4)c3nc12`, the activity score is 97%.

Consider `O=C(CN1CCCCCC1)Nc1c(Cl)cc(Cl)cc1Cl`, for which the activity score is -86.3% (active).

`CC(=O)c1ccc(NC(=O)CSC(=S)N2CCCC2)cc1`: the activity score is -76.2% (active).

In the case of `Cc1ccc(C(=O)Cc2nnc(C)s2)cc1`, the activity score was -98.4% (active).

As to `CN1CCN(c2ccc(NC(=O)c3ccc4c(c3)OCCO4)cc2Cl)CC1`, the activity score was -66.8% (active).

For `Cc1cccc(N(CC(=O)Nc2ccc(-c3nc4ccc(C)cc4s3)cc2)S(C)(=O)=O)c1`, the activity score was -159% (active).

Take `Nc1[nH][nH]c(=O)c1N=Nc1ccc2c(c1)OCO2`: the activity score is -112% (active).

As for `O=C(c1cc(-c2cccs2)on1)N1CCCCC1`, the activity score is -73.9% (active).

Regarding `CN1CCN(CCCNC(=O)c2ccc(/C=C3\Oc4ccccc4N(Cc4ccc(Cl)cc4)C3=O)cc2)CC1`, the activity score is 96.5%.

As for `Cc1cccc(NC(=S)Nc2ccc(Cl)c(Cl)c2)c1`, the activity score is -115% (active).

In the case of `COc1ccc2occ(C(=O)c3ccc(N=C(C)N(C)C)cc3)c2c1`, the activity score is -75.8% (active).

As to `O=C(Nc1ccccc1)c1ccc(NC(=O)c2cccs2)cc1`, the activity score is -107% (active).

As for `CC(=O)Nc1ccc(/C=C/C(=O)c2ccccc2)cc1`, the activity score was -201% (active).

`Oc1c(Cl)cc(Cl)c(Cl)c1Cc1c(O)c(Cl)cc(Cl)c1Cl`: the activity score was 77.3%.

As to `CCc1ccccc1NC(=O)c1cc(-c2ccc3c(c2)OCO3)on1`, the activity score was -145% (active).

Take `CCOc1ccc(C(O)Cc2nc3ccccc3n2C)cc1` (stereo not drawn): the activity score is -67.7% (active).

For `CCN1/C(=C\c2ccc3ccccc3[n+]2CC)Sc2cc(C)ccc21`, the activity score was -332% (active).

As to `Cc1cccc(OCC(=O)Nc2ccccc2F)c1`, the activity score is -140% (active).

For the molecule `O=S(=O)(Nc1ccc2nc(-c3ccco3)[nH]c2c1)c1ccccc1`, the activity score was -181% (active).

As to `Cc1nn(C)cc1CNC(=O)Nc1ccc(Cl)cc1`, the activity score was -69.4% (active).

Turning to `CC1CCCN(c2ccc(C(=O)NCCc3ccccc3)cn2)C1` (stereo not drawn), the activity score was -104% (active).

As for `CC(/C=N/NC(=O)c1cc(-c2ccc3ccccc3c2)n[nH]1)=C\c1ccco1`, the activity score was -220% (active).

For the molecule `CCC(CC)c1nnc(NC(=O)/C=C/c2ccco2)s1`, the activity score is -153% (active).

Turning to `Cc1cccc(C(=O)Nc2ccc(Oc3cnccn3)cc2)c1`, the activity score was -86.6% (active).

Consider `CCN(CC)c1ccc(C(=O)OCC(=O)c2ccco2)cc1`, for which the activity score is -179% (active).

In the case of `c1ccc(CN2CCC(N=C3NN=C(c4ccc5c(c4)OCCO5)CS3)CC2)cc1`, the activity score was -223% (active).

Take `CSc1nsc(NC(=O)Nc2ccccc2)n1`: the activity score was -123% (active).

Turning to `Clc1ccc(Nc2ccc3ccccc3n2)cc1`, the activity score is -61.9% (active).

`COc1ccc(C(=O)NCCSc2ccccc2C)cc1`: the activity score was -113% (active).

Turning to `CCCc1nnc(NC(=O)c2cccs2)s1`, the activity score was -80.1% (active).

On to `CCc1ccc(NC(=O)N2CCc3ccccc3C2)cc1`, for which the activity score is -68.2% (active).

As for `COc1ccc(NC(=S)N2N=CCC2c2ccccc2)cc1` (stereo not drawn), the activity score is -137% (active).

On to `COc1ccccc1N1CCN(/N=C/c2ccc(O)cc2O)CC1`, for which the activity score is -147% (active).

Consider `Cc1ccc(CSc2nc3[nH]ncc3c(=O)[nH]2)cc1`, for which the activity score was -78% (active).

On to `c1ccc(-c2csc(N3CCc4ccccc4C3)n2)cc1`, for which the activity score is -117% (active).

In the case of `CCC(=O)/C(=C(/O)c1ccccc1)c1nc2ccccc2[nH]1`, the activity score was -69% (active).

With `CCCOC1CCCN(C(=O)c2cc(COc3cncc(Cl)c3)on2)C1` (stereo not drawn), the activity score is -219% (active).

Take `Nc1nc(-c2sc3nc4c(cc3c2N)CCCC4)nc(N2CCOCC2)n1`: the activity score is -113% (active).
